# Luc counter – Counterscreen for Luciferase (Kinase-Glo TM) Inhibition. hit rate 0.28% among 200,000. Luciferin 4-monooxygenase (Photuris pensylvanica), Q27757. Kinase-Glo luciferase, ATP luminescence, 8 min. AID 1379, 2008. Potency, µM (series often up to 38.3 µM), for inactives: top-dose activity change, negative = inhibition, hits mostly inhibitors; further: on the % scale 0 is the no-effect control and ±100 the full control effect; nearly all actives have a fitted effect of over 60% in size
#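 Luminescence was the read-out, taken after 8-minute incubation at ambient temperature. Luciferase turned over luciferin with 10 uM ATP in imidazole pH 7.2 buffer containing KCl, MgCl2, Tween 20 and BSA.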
# FLuc modulator – qHTS profiling assay for firefly luciferase inhibitor/activator using purifed enzyme and Km concentrations of substrates (counterscreen for miR-21 project); Luciferin 4-monooxygenase (Photinus pyralis), P08659; purified FLuc, Km substrates, luminescence inhibition; Potency, µM (titrated, usually from 57.5 µM), inactives show top-dose activity change, negative = inhibition, usual class: inhibitors; hit rate 6.9% among 360,000; AID 588342, 2011;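 further: plate controls were vehicle for no effect and reference inhibitor for full effect; nearly all actives have a fitted effect of over 55% in size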
# Target sequence (P08659 whole entry, looked up): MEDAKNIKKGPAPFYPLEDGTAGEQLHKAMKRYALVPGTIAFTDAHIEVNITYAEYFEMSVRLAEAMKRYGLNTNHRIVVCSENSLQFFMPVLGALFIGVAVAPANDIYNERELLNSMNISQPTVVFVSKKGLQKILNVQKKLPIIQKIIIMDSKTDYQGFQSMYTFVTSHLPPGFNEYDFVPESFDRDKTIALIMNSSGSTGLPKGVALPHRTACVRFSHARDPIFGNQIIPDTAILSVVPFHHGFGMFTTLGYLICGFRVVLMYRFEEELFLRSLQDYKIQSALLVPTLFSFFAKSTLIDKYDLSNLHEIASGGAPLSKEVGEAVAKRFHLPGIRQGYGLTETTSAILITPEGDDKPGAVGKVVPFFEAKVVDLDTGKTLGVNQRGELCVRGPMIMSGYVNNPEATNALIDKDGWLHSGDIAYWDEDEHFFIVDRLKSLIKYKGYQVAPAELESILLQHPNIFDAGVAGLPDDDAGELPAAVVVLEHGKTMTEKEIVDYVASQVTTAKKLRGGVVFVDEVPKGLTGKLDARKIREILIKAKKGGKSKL
#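 Purified P. pyralis luciferase (10nM final) with 10uM D-luciferin and 10uM ATP (Km levels) in 50mM Tris acetate pH 7.5, 10mM Mg acetate, 0.01% Tween-20, 0.05% BSA; qHTS 6-point titration, ~60 µM downward; luminescence read.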
# NPC1 promoter act – qHTS Assay for NPC1 Promoter Activators | Huh7 NPC1 promoter luciferase reporter, 24 h | Potency, µM (top dose mostly 9.22 µM), for inactives: at the highest dose activation, hits mostly activators | hit rate 2.4% among 320,000 | AID 485313, 2010; further: % of control where 0% means no effect; nearly all actives have a fitted effect of over 60% in size
#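 In 1536-well qHTS, Huh7 cells harboring an NPC1 promoter–luciferase construct received compound for 24 h; activation was quantified by luminescence following luciferase reagent addition.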
# Rab9 promoter act – qHTS Assay for Rab9 Promoter Activators | Huh7 Rab9 promoter-luciferase reporter, luminescence, 24 h | Potency, µM (highest dose often 9.22 µM), without a hit: at the top dose activation, negative = inhibition, usual class: activators | hit rate 2.8% among 320,000; further: % of control where 0% means no effect; nearly all actives have a fitted effect of over 60% in size
#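 Promoter activation is measured as luciferase luminescence in Huh7 cells stably transfected with a Rab9 promoter–luciferase construct, following 24 h compound exposure at 37 °C and 10 min reagent incubation at ambient temperature.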
# SMN2 splice enh – qHTS Assay for Enhancers of SMN2 Splice Variant Expression; HEK293 SMN2-luciferase splicing reporter, luminescence, 30-36 h; Potency, µM (doses to about 46.1 µM), inactives show at the highest dose activity change, positive = activation, actives largely listed as activators; hit rate 2.8% among 210,000; further: % of control where 0% means no effect; nearly all actives have a fitted effect of over 55% in size
#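 HEK293 cells carry an SMN2 […]–luciferase reporter in which exon 7 inclusion puts luciferase in frame. Cells were plated 10-12 h before compound addition, then incubated 30-36 h at 37C. ONE-Glo luminescence was read; sodium butyrate at 4.5 mM final served as control.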
# ELG1 genotox – qHTS screen for small molecules that induce genotoxicity in human embryonic kidney (HEK293T) cells expressing luciferase-tagged ELG1; hit rate 1.3% among 330,000; Potency, µM (titrated, usually from 46 µM), without a hit: at the top dose activity change, positive = activation, hits mostly activators; HEK293T ELG1-luciferase reporter, luminescence, 16 h; AID 504466, 2011; further: % of control where 0% means no effect; nearly all actives have a fitted effect of over 60% in size
#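 DMSO vehicle served as control against compound-treated ELG1-luciferase HEK293T cells; exposure lasted 16 hr at 37 °C and 5% CO2, followed by ONE-Glo luminescence detection after 30 min.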
# Active calls of the source: *; ? = inconclusive; . = not tested or not shown. Rows were chosen to be rich in hits. Some 7.3% of all compounds tested hit in one or more screens of this group. The call rests on the fitted dose curve; in most records, active means well fitted curve in the direction sought with a large enough effect; inconclusive means small, poorly fitted or top-dose-only effect, or another doubt; inactive means no such curve, though single readings can be large; an effect the other way counts as inactive or inconclusive. Potency means the concentration at half of the fitted maximal effect.
SMILES,Luc counter,FLuc modulator,NPC1 promoter act,Rab9 promoter act,SMN2 splice enh,ELG1 genotox
CCOc1cc(/C=N\NC(=O)OC(C)(C)C)ccc1OC(=O)c1ccco1,10%,-1%,-4%,-2%,-18%,-1%
COc1ccc(C(=O)O/N=C(\N)c2ccccn2)cc1,.,0.095µM*,0.11µM*,0.4µM*,.,?
CCCn1c(N)c(C(=O)CSc2nc3ccccc3s2)c(=O)[nH]c1=O,-2%,-3%,9%,16%,13µM*,-12%
Cc1ccc2nc(-c3ccc(NC(=O)CSc4nccc(=O)[nH]4)cc3)sc2c1,-3%,2.7µM*,1.4µM*,0.4µM*,8.9µM*,?
CCOC(=O)Cn1c(O)c(N=NC(=O)OC)c2ccccc21,.,3%,2%,3%,.,0%
Cc1ccc(C(=O)NCC(c2cccnc2)N2CCc3ccccc3C2)cc1C (centres undefined),.,2.7µM*,.,.,.,.
Cc1ccc(C(=O)Nn2c(O)c(C=C3N=c4ccccc4=N3)sc2=S)cc1,-2%,?,0%,6%,29%,5%
O=C(NCC1CCCO1)c1cc(-c2ccccc2F)no1 (centres undefined),.,15µM*,?,2.8µM*,.,?
O=C(O)c1cc([N+](=O)[O-])ccc1C(=O)Nc1ccccc1,-2%,2%,-5%,1%,-7%,-1%
Cc1nnc(NC(=O)c2ccco2)s1,3%,0%,-1%,2%,6%,7%
CCCNc1ccc(S(=O)(=O)N(CC)CC)cn1,-5%,-6%,0%,0%,5.6µM*,-2%
CCC(=O)Oc1ccc2c(c1)O/C(=C\c1ccco1)C2=O,.,3.4µM*,1%,12%,.,9%
CNC(=O)c1ccc(NC(=O)CCNC(=O)Nc2ccccc2)cc1,.,6%,-1%,9%,.,1%
O=C(O)c1ccc(N/N=C/C2=Cc3ccccc3OC2)cc1,.,0.95µM*,0.63µM*,1µM*,.,?
COc1ccc(/C=N/NC(=O)CCn2c3ccccc3c3ccccc32)cc1O,2%,11µM*,-25%,-32%,-9%,4%
C/C(=N\NC(=O)c1ccc(F)cc1)c1cccc(NC(=O)c2cccc(F)c2)c1,.,-18%,5%,5%,.,-8%
O=C(O)c1ccccc1NS(=O)(=O)c1ccc(Cl)c(Cl)c1,-2%,.,.,.,.,.
O=C(CCS(=O)(=O)c1cccs1)NC1CCCCCC1,-3%,17µM*,2.8µM*,3.5µM*,20%,?
COc1ccc(/C=C2\C(=O)ON=C2c2cccc([N+](=O)[O-])c2)cc1,-5%,24µM*,-4%,-3%,9%,1%
O=C(COc1ccccc1)Nc1ccccc1C(=O)OCc1cc(=O)n2nc(C3CC3)sc2n1,.,21µM*,.,.,.,.
CC(=O)c1ccc(OCc2cc(C(=O)N(C)Cc3ccccn3)no2)cc1,.,15µM*,?,?,.,?
Clc1ccccc1OCc1nnc(-c2ccccc2Br)o1,1%,12µM*,3.5µM*,?,?,?
Cc1ccccc1OCC(=O)Nc1nc2ccccc2[nH]1,0%,3.4µM*,?,2.2µM*,18µM*,24%
c1nc2sc3c(c2c2nnnn12)CCCC3,23%,4%,-1%,2%,16%,-22%
N#C/C(=C/c1cccs1)c1nc2ccccc2[nH]1,-10%,?,?,2.8µM*,?,?
SMILES,Luc counter,FLuc modulator,NPC1 promoter act,Rab9 promoter act,SMN2 splice enh,ELG1 genotox
COc1ccc(/C=C/c2nnc(NC(=O)COc3ccc(C)cc3)s2)cc1,8%,-1%,21%,3%,5µM*,10%
CCN(C#N)c1nc(NC(C)C)nc(NC(C)(C)C)n1,-1%,3%,-2%,-2%,.,5%
Cc1cc(C)cc(C(=O)O/N=C(\N)c2ccc(Br)cc2)c1,-3%,-20%,?,?,15%,1%
Cc1cc2nccc(-c3ccccn3)n2n1,-3%,-3%,-3%,-1%,0%,2%
Cc1ccc(SCCNC(=O)CN(c2cccc(C)c2C)S(C)(=O)=O)cc1,.,-15%,.,.,-27%,.
Cc1ccc(NC(=O)C(=O)N2CCCC2)cc1Cl,-1%,2.1µM*,3.2µM*,2.8µM*,10µM*,?
Cc1[nH]c2ccccc2c1C(=O)C(=O)NC1CC1,.,9.5µM*,?,1.3µM*,.,?
CC(C)COc1ccc(C(=O)N2CCN(CCc3ccncc3)CC2)cc1,.,-5%,.,.,.,.
Cc1nn2c(-c3ccc(Cl)cc3)nnc2s1,15%,-2%,0%,-4%,-17%,2%
C=CCn1c(=S)[nH]c2ccc(Br)cc2c1=O,3%,2%,0%,-4%,-7%,-14%
O=C1C(=Cc2cccs2)C(=O)c2ccccc21,?,4.8µM*,-1%,10%,5%,10%
O=C(/C=C/c1ccc(F)cc1)c1cc(Br)ccc1O,.,?,12%,10%,.,8%
CNC(=O)c1ccc(NC(=O)c2nsc3ccccc23)cc1,.,1.5µM*,.,.,2µM*,.
COc1ccc(/C=N\N=C2/SC(CC(=O)O)C(=O)N2c2ccc(O)cc2)cc1 (centres undefined),.,-13%,-2%,20%,.,0%
CC(=O)c1cccc(NC(=O)CSc2ccc(-c3sc(C)nc3C)nn2)c1,.,13µM*,-5%,-3%,.,-29%
O=C(Nc1ccc2c(c1)OCCO2)NC12CC3CC(CC(C3)C1)C2,3%,6µM*,2.5µM*,1.3µM*,22µM*,?
Cc1csc(NC(=O)c2ccc[nH]c2=O)n1,.,17µM*,4µM*,3.5µM*,.,16µM*
c1ccc(Cn2nc(-c3ccccc3)nc2-c2ccccc2)cc1,-10%,21µM*,13%,18%,25%,?
COCCN(Cc1ccc(C)c(Br)c1)C(=O)Cn1cnc(S(=O)(=O)N2CCCC2)c1,.,1%,1%,7%,.,4%
C/C(=N\NC(=O)OC(C)(C)C)c1ccccc1Br,-28%,21µM*,?,?,12%,?
COc1cc(/C=N/N(C)C)ccc1OC(=O)c1cccs1,1%,27µM*,-6%,10%,2%,8%
O=S(=O)(Nc1cccc(-c2ccc(N3CCOCC3)nn2)c1)c1ccccc1C(F)(F)F,.,7.6µM*,.,.,.,.
COC(=O)c1cc(NC(=O)c2cc3ccccc3o2)cc(C(=O)OC)c1,.,?,-4%,10%,.,-8%
